Hits are enriched below; roughly 2.4% of the tested compounds scored in any of these assays.
D2 PAM-1 = positive allosteric modulators of human D2 dopamine receptor; P14416; AID 624464; DiscoveRx D2 beta-arrestin cells, luminescence, 90 min; 100% = 57 uM dopamine signal; potentiation, % (concentration not given with the values); hit rate 0.23% among 360,000; in the data active = potentiation above about 50%; inconclusive = mostly about 30% to 49%
Target sequence (P14416 whole entry, looked up): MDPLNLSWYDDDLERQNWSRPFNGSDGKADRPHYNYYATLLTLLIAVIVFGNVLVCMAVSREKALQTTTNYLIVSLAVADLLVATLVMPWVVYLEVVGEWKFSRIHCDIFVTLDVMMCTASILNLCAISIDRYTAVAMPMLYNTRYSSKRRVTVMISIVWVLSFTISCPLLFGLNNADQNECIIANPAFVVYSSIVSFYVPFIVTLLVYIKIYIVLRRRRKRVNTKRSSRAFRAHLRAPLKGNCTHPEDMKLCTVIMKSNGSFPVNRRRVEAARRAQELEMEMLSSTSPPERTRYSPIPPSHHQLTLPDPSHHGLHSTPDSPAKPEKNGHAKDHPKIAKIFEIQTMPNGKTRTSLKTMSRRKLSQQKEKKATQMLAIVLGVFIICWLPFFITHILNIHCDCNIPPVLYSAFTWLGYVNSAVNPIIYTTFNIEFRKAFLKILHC
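D2 cells co-treated with compound plus 50 nM dopamine (EC20) for 90 min at 37 deg C to detect potentiation. Beta-arrestin recruitment was read as enzyme-fragment luminescence after 1 h at ambient temperature. Full response was set by 57 uM dopamine.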
D2 PAM-2 = positively modulates the human D2 dopamine receptor allosterically; potentiation, % at 10 µM; AID 485347; P14416; HEK293 T-REx D2, calcium flux, EC20 dopamine potentiation; hit rate 0.34% among 340,000;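 active = potentiation over 3 SD above the plate norm, cut at about 30% in these data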; note: 0% is about no effect
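Potentiation of an EC20 dopamine calcium response is measured in a force-coupled, tetracycline-inducible Hek293 Trex D2 line. Compound-only kinetic reads over 180 s flag agonists before dopamine addition.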
D2 antag = antagonists of human D2 dopamine receptor | HEK293 TREx D2 cells, calcium flux, dopamine EC80 | hit rate 2% among 340,000 | inhibition, % at 10 µM | P14416; in the data active = inhibition above about 30%; inactive = below that, where a call was filed; note: 0% is about no effect
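Cells plated overnight at 30 C with tetracycline; no-wash calcium dye, 30–90 min RT; 10 s baseline; compound pinned; 180 s read; EC80 dopamine added; another 180 s read.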
D2 ag-1 = activates the human D2 dopamine receptor. P14416. DiscoveRx PathHunter D2 beta-arrestin, luminescence, 90 min; 100% = 57 uM dopamine signal. activation, % (no concentration beside the values). hit rate 0.084% among 360,000; in the data active = activation above about 40%; inconclusive = between about 15% and that limit
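DiscoveRx PathHunter D2 beta-arrestin cells (2,100/well) attached overnight, then compound-stimulated 90 min at 37 C in HBSS/10 mM HEPES/0.1% Tween-20 buffer; beta-galactosidase complementation read by luminescence after 1 h at ambient temperature. Dopamine 57 uM final (EC100) as control.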
D2 ag-2 = D2 dopamine receptor (human) agonism; HEK293 T-REx D2 cells, calcium flux agonist mode; P14416; activation, % at 2 µM; hit rate 0.53% among 340,000;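 active = activation over 3 SD above normal in the single-dose calcium agonist read, cut at about 30% in these data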; note: 0% is about no effect
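Agonism is scored from calcium flux in a force-coupled, inducible HEK293 cell line expressing D2, read kinetically for 180 s after compound addition against dopamine controls.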
* = called active by the depositor; ? = inconclusive; / = not tested or not shown; ! = repeats disagree.

SMILES | D2 PAM-1 | D2 PAM-2 | D2 antag | D2 ag-1 | D2 ag-2
COc1ccc(-c2nc(CN3CCN(C(=O)c4ccco4)CC3)c(C)o2)cc1OC | 3 | 3 | 12 | 1 | 0
CCN(CC)CCNC(=O)c1cc2cc(Br)ccc2s1 | -15 | -5 | 50* | 0 | -1
O=C(CSc1ccc2c(c1)OCCO2)Nc1cccnc1Cl | -2 | 9 | -9 | -7 | 0
Oc1ccc(NC(=S)Nc2ccc(O)cc2)cc1 | -2 | 31* | 17 | 12 | -1
CCCCCc1cc(=O)oc2c(C(CCN3CCN(c4ccccc4)CC3)c3ccc(N(C)C)cc3)c(OC)cc(OC)c12 (stereo not given) | -18 | 4 | 21 | 1 | 7
COc1ccccc1N1CCN(CCC(=O)Nc2cccc(F)c2)CC1 | -42 | -32 | / | 2 | 21
COc1ccc(C(C(=O)NC2CCCC2)N(CCC(C)C)C(=O)CCC(=O)Nc2cc(C)on2)cc1 (stereo not given) | 2 | 3 | 35* | 2 | -1
N/C(=N\OC(=O)c1cccs1)c1cccc([N+](=O)[O-])c1 | 69* | 4 | -7 | 42* | 1
COc1ccc(/C=C/C(=O)Nc2cccc(F)c2)cc1S(=O)(=O)N1CCOCC1 | -1 | 6 | 56* | 0 | 2
Cc1cc(C)cc(NC(=O)C2CCN(S(=O)(=O)c3ccc4[nH]c(=O)ccc4c3)CC2)c1 | -9 | -16 | 31* | 2 | 0
CCOc1ccc(NC(=O)CN(C)C(=O)CC2CCCCC2)cc1OCC | -1 | -11 | 3 | 3 | 0
CCN(CC)S(=O)(=O)c1cccc(NC(=O)COC(=O)C2COc3ccccc3O2)c1 (stereo not given) | -12 | -9 | 13 | 1 | -1
Clc1cccc(OCCCCN2CCCCC2)c1 | -4 | -25 | 77* | -4 | 1
COc1ccc(C(=O)Nc2cc(C)c(NC(=O)c3ccccn3)cn2)cc1 | -3 | 35* | -24 | -2 | 0
O=C(NC1CCCC1)C(c1ccncc1)N(Cc1cccs1)C(=O)c1csnn1 (stereo not given) | -12 | 3 | 36* | -2 | -1
O=c1cc(-c2c(F)c(F)c(F)c(F)c2F)oc2ccccc12 | -18 | 18 | -9 | -3 | 0
O=C(NCc1ccc(Cl)cc1)C1CCCN(C(=O)c2ccc(Cl)cc2)C1 (stereo not given) | -1 | 3 | 38* | -1 | 0
CCCCN(C(=O)C1CC(=O)N(c2ccc(C)cc2)C1)c1c(N)n(CCC)c(=O)[nH]c1=O (stereo not given) | -26 | -6 | 38* | -5 | 0
CCOC(=O)[C@H]1[C@H]2COc3ccc(Br)cc3[C@@H]2N2C(=O)CN(Cc3ccc(Cl)cc3)C(=O)[C@@]12C | -1 | / | / | -4 | /
CN(C)CCCNC(=O)N1c2ccccc2C=Cc2ccccc21 | -16 | 6 | 33* | -5 | 1
O=C(NC(NNc1ccc([N+](=O)[O-])cc1)(C(F)(F)F)C(F)(F)F)c1ccc(F)cc1 | 61* | 7 | 3 | 14 | 7
CCOC(=O)C1CCN(Cc2ccc(OC)cc2OC)CC1 | -15 | 12 | 23 | 0 | -1
COc1ccc(CC(C)N2CCN(c3ccccc3OC)CC2)cc1OC (stereo not given) | -16 | -25 | 89* | -2 | 22
CCC(Sc1nc2ccccc2c2nc(CCn3c(C)nc4ccccc43)nn12)C(=O)Nc1ccc(F)cc1 (stereo not given) | / | -9 | / | / | 0
CCCc1cc(C(=O)Nc2cccc(Cl)c2)no1 | -16 | -24 | 33* | -6 | 1
SMILES | D2 PAM-1 | D2 PAM-2 | D2 antag | D2 ag-1 | D2 ag-2
COc1ccc(NC(=O)C2(c3ccc(NC(=O)c4ccc(OC)c(OC)c4)cc3)CCCC2)cc1 | -2 | -3 | 19 | 5 | 0
CC(C)c1ccccc1NC(=O)CN1C(=O)c2cccc3cccc1c23 | / | -8 | / | / | 0
CC1CN(C(=O)CCC(=O)N2CCN(c3ccccn3)CC2)c2ccccc2O1 (stereo not given) | -3 | -7 | -22 | -3 | 0
Cc1onc(-c2c(Cl)cccc2Cl)c1C(=O)NCCCN1CCOCC1 | 3 | -22 | 43* | -3 | 0
COc1ccc(Nc2nc(C)nc3c2nnn3Cc2ccccc2)cc1OC | -1 | 35* | 12 | 2 | 1
O=C1CN(O)C=C2N=c3ccccc3=C2N1c1ccc([N+](=O)[O-])cc1 | 103* | 16 | 24 | 0 | 1
CN(CC(=O)N1CC=C(c2ccccc2)CC1)S(=O)(=O)c1ccc2c(c1)c(=O)n(C)c(=O)n2C | -19 | 4 | 31* | 4 | -1
COc1cc(OC)cc(C(=O)O/N=C(\N)c2ccncc2)c1 | 111* | 9 | -19 | ? | -1
O=C(O)C1CCCCN1C(=O)c1cc2c(s1)CCCCC2 (stereo not given) | -5 | -3 | -23 | -5 | 0
Cc1ccc(NC(=O)NCc2ccccn2)cc1 | -10 | 4 | 59* | 2 | -2
COc1cccc(-c2ccnc3c(-c4ccc(F)cc4)c(C)nn23)c1 | / | -2 | / | / | 1
Cc1nn(-c2ccccc2)c2c1N(CC(=O)N1CCN(c3cccc(Cl)c3)CC1)C(=O)CS2 | / | 6 | / | / | /
CC(C)(C)CC(=O)Nc1ccc(S(=O)(=O)N2CCCC2)cc1 | -2 | 44* | -3 | 0 | -1
CC(NC(=O)Nc1ccc(O)cc1)(C(F)(F)F)C(F)(F)F | 118* | 6 | -2 | 13 | 1
CCOc1cc(C(=O)O/N=C(\N)c2ccccn2)cc(OCC)c1OCC | 72* | 12 | 1 | ? | 1
CCc1ccc(C(=O)c2cn(CC(=O)Nc3ccc(OC)c(Cl)c3)c3nc(C)ccc3c2=O)cc1 | / | -4 | / | / | 1
CCc1ccccc1NC(=O)Cc1ccc(-n2c(C)nc3cccnc32)cc1 | / | 2 | / | / | 0
O=C(CNS(=O)(=O)c1ccccc1)OCC(=O)c1cccc([N+](=O)[O-])c1 | -31 | 1 | 11 | -17 | 1
CCOc1cc(/C=C2\CCCc3c2nc2ccccc2c3C(=O)O)ccc1OC | 6 | -27 | 38* | -2 | 87*
COc1cc(C(O)P(=O)(OCC(C)C)OCC(C)C)cc(OC)c1OC (stereo not given) | 9 | -8 | 16 | -2 | 0
CCOc1ccc2nc(NC(=O)COC)sc2c1 | -1 | 34* | 1 | -1 | 0
O=C(c1cccc(C(F)(F)F)c1)C1CCCN(Cc2cccn2-c2ncccn2)C1 (stereo not given) | -7 | -9 | 32* | 0 | -1
Cc1ccc(-n2ncc(C(=O)NCCCN3CCCCC3)c2C2CCN(C(=O)OC(C)(C)C)CC2)cc1 | / | 0 | / | / | 2
Cc1ccc(C(=O)N/N=C\c2ccc(-c3ccc(Cl)cc3)o2)cn1 | -14 | 30* | 18 | 3 | 1
Cc1nn(C(C)C(=O)NC2CCC(C)CC2)c(=O)c2cc3sccc3n12 (stereo not given) | / | -5 | / | / | 0
